Bioassay records from PubChem.
KCC2 mod: modulates chloride dependent transport by human KCC2. actives 2.2% (n = 190,000). KCC2 cells, thallium flux FluoZin-2 fluorescence. B-score of Tl+ flux slope (higher = more flux/activation; lower = inhibition) at 10 µM. Q9H2X9;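 active means thallium flux slope and its plate-corrected score both differing from the plate sample mean at a set confidence after two filtering rounds, in either direction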;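 further: slope of fluorescence scaled to starting intensity during 10 to 20 s after thallium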
PGE2 EP2 inh: blocks the human prostaglandin E2 receptor EP2 | C6 glioma cells expressing human EP2, cAMP TR-FRET; cells stimulated with saturating PGE2 | inhibition, % at 25 µM | actives 0.52% (n = 260,000) | AID 1422;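 active means percent inhibition above 40 after rounding to a whole number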;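 further: rat C6 glioma host cells with rolipram phosphodiesterase inhibitor present; the protocol text gives 20 µM as final concentration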
EP2 modulator: modulates human prostaglandin E2 receptor EP2 signaling; AID 940; actives 0.83% (n = 260,000); EP2-expressing cells, cAMP HTRF FRET, PGE2 co-stimulation; induction, % at 25 µM;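 active means compounds whose cAMP rise, as percent of the full-agonist control response, exceeds 60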;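 further: rat C6 glioma line stably carrying human EP2 under a CMV promoter; the protocol text gives 20 µM as final concentration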
S1P3 antag: antagonists of human S1P3 receptor | Q99500 | CHO S1P3 NFAT-BLA reporter, FRET fluorescence, antagonist mode | inhibition, % at 4.98 µM | actives 0.27% (n = 170,000);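 active means inhibition above the plate cutoff, the mean inhibition of test wells on that plate plus 3 SD, cut at about 28% in these data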;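 further: cells challenged with S1P at its EC80 of 0.8 µM; blue over green emission ratio from cleaved BLA substrate after 4 h stimulation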
Target sequence (Q99500 whole entry, looked up): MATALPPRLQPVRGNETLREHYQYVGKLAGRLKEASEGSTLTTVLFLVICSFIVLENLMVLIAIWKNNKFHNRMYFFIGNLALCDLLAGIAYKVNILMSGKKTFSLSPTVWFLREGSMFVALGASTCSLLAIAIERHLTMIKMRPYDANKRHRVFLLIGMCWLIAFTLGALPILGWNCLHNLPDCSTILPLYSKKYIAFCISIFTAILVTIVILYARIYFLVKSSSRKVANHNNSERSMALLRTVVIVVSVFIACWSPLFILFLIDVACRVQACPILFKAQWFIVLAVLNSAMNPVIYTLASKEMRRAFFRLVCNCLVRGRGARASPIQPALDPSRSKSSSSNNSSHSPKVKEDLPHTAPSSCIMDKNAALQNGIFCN
Hits are given with their value; ! = a repeat was not active. A selection: hits, their analogues and other compounds. The true share with any hit is near 3.1%.

How did COc1ccc(-c2nn3c(C4CCCCC4)nnc3s2)cc1OC do in these assays?
KCC2 mod: inactive; PGE2 EP2 inh: inactive; EP2 modulator: 61.1

What do the screens show for `CC1=NOC(=O)/C1=C\c1ccc(-c2cccc(Cl)c2)o1`?
KCC2 mod: inactive; PGE2 EP2 inh: 109; EP2 modulator: inactive

What do the screens show for `CCCn1c(SCC(=O)Nc2cc(C)cc(C)c2)nnc1-c1ccncc1`?
PGE2 EP2 inh: inactive; EP2 modulator: inactive

What do the screens show for `CCCC(c1nnnn1Cc1ccco1)N(Cc1cc2cc(C)ccc2[nH]c1=O)C1CCCC1` (configuration not stated)?
PGE2 EP2 inh: inactive; EP2 modulator: 68.2

What do the screens show for `Cc1ccc(C(=O)NC(=S)Nc2ccc(CN3CCCCC3)cc2)c(C)c1`?
KCC2 mod: inactive; PGE2 EP2 inh: inactive; EP2 modulator: inactive; S1P3 antag: inactive

Results for CCNC(=S)N(CCN(C)C)Cc1cc2cc(CC)ccc2[nH]c1=O ?
PGE2 EP2 inh: inactive; EP2 modulator: 63.5

How did CCCN(CCC)C(=S)NC(=O)c1ccc(Cl)cc1Cl do in these assays?
KCC2 mod: 41.9; PGE2 EP2 inh: inactive; EP2 modulator: inactive

Results for COC(=O)c1c(NC(=O)c2ccc(F)cc2)sc(C(=O)NC2CCCCC2)c1C ?
PGE2 EP2 inh: inactive; EP2 modulator: inactive

What do the screens show for `O=C(N/N=C/c1ccccc1)c1n[nH]c2c1CCCC2`?
KCC2 mod: inactive; PGE2 EP2 inh: inactive; EP2 modulator: inactive; S1P3 antag: inactive

What do the screens show for `CCN(CC)S(=O)(=O)c1ccc(S(=O)(=O)N2CCN(c3ccccc3F)CC2)cc1`?
PGE2 EP2 inh: inactive; EP2 modulator: inactive

What do the screens show for `Cn1c(=O)c2c(nc(N/N=C/c3ccccc3C(=O)O)n2C)n(C)c1=O`?
PGE2 EP2 inh: 44.5; EP2 modulator: inactive

Results for CCN(CC(=O)NC1CCS(=O)(=O)C1)c1nc(-c2ccccc2)nc2ccccc12 (configuration not stated) ?
PGE2 EP2 inh: inactive; EP2 modulator: inactive; S1P3 antag: 93.5

What do the screens show for `COc1ccc2[nH]c(=O)c(CN(Cc3ccc(C)cc3)C(=O)Nc3ccccc3OC)cc2c1`?
PGE2 EP2 inh: inactive; EP2 modulator: 60.9

What do the screens show for `C=CCOc1ccc(C2C(C(=O)c3ccco3)=C(O)C(=O)N2CCOC)cc1` (configuration not stated)?
PGE2 EP2 inh: inactive; EP2 modulator: inactive

Results for CCOc1ccccc1-n1nnnc1SCC(=O)N1CCc2ccccc2C1 ?
PGE2 EP2 inh: inactive; EP2 modulator: inactive

How did Cc1ccc(/C=C2/C(=O)ON=C2c2ccccc2)o1 do in these assays?
KCC2 mod: inactive; PGE2 EP2 inh: 80; EP2 modulator: inactive; S1P3 antag: inactive

What do the screens show for `CCOc1ccc(OCCn2c(=S)[nH]c3ccccc32)cc1`?
PGE2 EP2 inh: inactive; EP2 modulator: inactive

How did CCc1ccc2[nH]c(=O)c(CN(CCN(C)C)C(=S)Nc3ccccc3)cc2c1 do in these assays?
PGE2 EP2 inh: inactive; EP2 modulator: inactive

Results for CCN(CC)C(=O)c1cc(Cl)ccc1NC(=O)c1ccco1 ?
KCC2 mod: inactive; PGE2 EP2 inh: inactive; EP2 modulator: inactive; S1P3 antag: inactive

What do the screens show for `O=C1c2ccccc2NC(c2ccc(-c3ccc(Br)cc3)o2)N1O` (configuration not stated)?
KCC2 mod: 8.61; PGE2 EP2 inh: inactive; EP2 modulator: inactive

Results for COCCN1CC(=O)N(c2cccc(C)c2C)C(c2ccc(Cl)cc2)C1=O (configuration not stated) ?
KCC2 mod: inactive; PGE2 EP2 inh: inactive; EP2 modulator: inactive; S1P3 antag: inactive

What do the screens show for `CCOC(=O)Cn1nnnc1CN(Cc1ccco1)Cc1cc2ccc(C)cc2[nH]c1=O`?
PGE2 EP2 inh: inactive; EP2 modulator: inactive

Results for COc1ccc(C(=O)CSc2nc(C)nc3sc(C)c(C)c23)cc1 ?
PGE2 EP2 inh: inactive; EP2 modulator: inactive

How did CCOc1cc(C)nc(N2CCC(C(=O)Nc3ccccc3OCC)CC2)n1 do in these assays?
KCC2 mod: inactive; PGE2 EP2 inh: inactive; EP2 modulator: 92.2!; S1P3 antag: inactive

Results for Cc1cccc(C)c1NC(=S)NC(=O)c1ccccc1F ?
KCC2 mod: 35.3; PGE2 EP2 inh: inactive; EP2 modulator: inactive; S1P3 antag: inactive

What do the screens show for `CCOc1ccc(S(=O)(=O)N2CCCCC2CC)cc1` (configuration not stated)?
PGE2 EP2 inh: inactive; EP2 modulator: inactive

What do the screens show for `CC(=O)c1cccc(NC(=O)CSc2nnc(COc3ccc4ccccc4c3)n2C)c1`?
PGE2 EP2 inh: inactive; EP2 modulator: inactive

How did COC(=O)Cn1c2ccc(Cl)cc2c2nc(C)sc21 do in these assays?
KCC2 mod: inactive; PGE2 EP2 inh: inactive; EP2 modulator: inactive; S1P3 antag: inactive

What do the screens show for `Cc1cccc(N2CC(C(=O)OCC(=O)c3ccc(OC(=O)c4cccs4)cc3)CC2=O)c1C` (configuration not stated)?
KCC2 mod: inactive; PGE2 EP2 inh: 120.0; EP2 modulator: inactive

How did Cc1ccc(N(Cc2ccc([N+](=O)[O-])cc2)C(=O)c2ccco2)cc1C do in these assays?
KCC2 mod: inactive; PGE2 EP2 inh: inactive; EP2 modulator: 62.6; S1P3 antag: inactive

Results for FC(F)(F)c1cc(NC(=S)N2c3ccccc3-n3cccc3[C@H]2c2cccnc2)cc(C(F)(F)F)c1 ?
PGE2 EP2 inh: 44.2; EP2 modulator: inactive

What do the screens show for `COC(=O)c1cc(-c2ccc(Cl)cc2Cl)no1`?
PGE2 EP2 inh: inactive; EP2 modulator: inactive

What do the screens show for `O=c1[nH]cnc2scc(-c3ccc(Br)cc3)c12`?
PGE2 EP2 inh: inactive; EP2 modulator: inactive; S1P3 antag: inactive

Results for O=C(CNC1CCCCCC1)Nc1ccc2c(c1)OCO2 ?
PGE2 EP2 inh: inactive; EP2 modulator: inactive

How did CCN1C(=O)c2cccc3c(NC(=O)C(C)(C)C)ccc1c23 do in these assays?
KCC2 mod: inactive; PGE2 EP2 inh: 50.2; EP2 modulator: inactive; S1P3 antag: inactive

Results for CCOc1ccc2[nH]c(=O)c(CN(Cc3cccnc3)C(=O)c3ccccc3Cl)cc2c1 ?
PGE2 EP2 inh: 72.3; EP2 modulator: inactive

How did Oc1ccc(Cn2c(-c3ccc(O)cc3)nc3ccccc32)cc1 do in these assays?
PGE2 EP2 inh: 46.6; EP2 modulator: inactive

Results for COc1ccc(-c2cc(C(F)(F)F)nc(SCCC(=O)Nc3ccc(OC)cc3OC)n2)cc1 ?
PGE2 EP2 inh: inactive; EP2 modulator: inactive

Results for CC(C)NCC(O)c1ccc(NS(C)(=O)=O)cc1 (configuration not stated) ?
KCC2 mod: inactive; PGE2 EP2 inh: inactive; EP2 modulator: inactive; S1P3 antag: inactive

Results for O[N+]1=CC=CCC1=S.On1ccccc1=S.[Zn] ?
PGE2 EP2 inh: 118; EP2 modulator: inactive

What do the screens show for `N#Cc1c2ccc(O)cc2n2ccccc12`?
KCC2 mod: -4.22; PGE2 EP2 inh: inactive; EP2 modulator: inactive; S1P3 antag: inactive

How did CCCCn1c(CNC(=O)CCC)nc2ccccc21 do in these assays?
KCC2 mod: inactive; PGE2 EP2 inh: inactive; EP2 modulator: inactive; S1P3 antag: inactive
